Inconclusive results are not listed. Entries that show only a call come without a potency. Calls of active or inactive are those of the source. Calls follow the shape of the full dose curve.
Each molecule was assayed against Retinoic acid receptor RXR-alpha (Homo sapiens) (UniProt P19793) (assay: qHTS assay to identify small molecule agonists of the RXR signaling pathway (AID 1159527; also: nearly all actives have a fitted effect of over 35% in size)). Conditions: HEK293T RXRa-UAS-bla, beta-lactamase ratio, 16 h; series mostly up to 76.8 µM.
Retinoic acid receptor RXR-alpha (Homo sapiens), sequence (P19793 whole entry, looked up): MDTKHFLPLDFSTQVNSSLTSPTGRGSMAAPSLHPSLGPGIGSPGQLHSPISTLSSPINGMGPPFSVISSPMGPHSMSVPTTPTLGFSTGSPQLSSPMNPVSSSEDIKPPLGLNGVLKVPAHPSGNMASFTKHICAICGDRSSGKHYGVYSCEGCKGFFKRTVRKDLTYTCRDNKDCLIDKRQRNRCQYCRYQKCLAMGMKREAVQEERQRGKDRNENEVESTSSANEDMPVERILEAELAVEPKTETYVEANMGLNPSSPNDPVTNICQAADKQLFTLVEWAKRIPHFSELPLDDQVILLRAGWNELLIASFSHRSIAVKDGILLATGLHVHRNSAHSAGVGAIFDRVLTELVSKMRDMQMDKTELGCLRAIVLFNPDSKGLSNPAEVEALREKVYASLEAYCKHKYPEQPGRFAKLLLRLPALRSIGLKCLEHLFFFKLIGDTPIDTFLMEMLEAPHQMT
From the text: U.S. Tox21 Program National Center for Advancing Translational Sciences [NCATS] NIH Chemical Genomics Center [NCGC] U.S. Environmental Protection Agency [EPA] National Institutes of Environmental Health Sciences [NIEHS] National Toxicology Program [NTP] U.S. Food and Drug Administration [FDA] Tox21 Assay Overview: The Retinoid X receptor (RXR), a nuclear hormone receptor expressed in liver, spleen, placenta, epidermis, central nervous system. These receptors are able to form homo and heterodimers with other nuclear receptors and due to this heterodimerizing ability, RXR functions as master regulators producing diverse physiological effects. Three subtypes of RXR exist; alpha, beta and gamma. Retinoid X receptor alpha (RXR-alpha) has potential roles in metabolic signaling pathways, skin alopecia, dermal cysts, cardiac development, insulin sensitization etc. Therefore screening environmental chemicals on RXR-alpha signaling can be used for the studies focused on such therapeutic applications. For quantification of RXR-alpha ligands signaling, GeneBLAzer RXR alpha-UAS-bla HEK 293T (Life Technologies, Carlsbad, CA) cells containing a beta-lactamase reporter-gene under control of Retinoid X receptor-alpha response element were used to screen Tox21 10K library.
Tox21 Assay Protocol Summary: RXR-alpha HEK 293T cells were dispensed at 2,000 cells/6 uL of assay medium containing 2% charcoal-stripped FBS using a Multidrop Combi (ThermoFisher Scientific, Waltham, MA) dispenser. The assay was performed in black wall/clear-bottom 1536-well plates (Greiner Bio-One North America Inc. Monroe, NC). 9-cis retinoic acid was used as a positive control in the agonist mode screen. After the assay plates were incubated at 37 C and 5% CO2 for 5 hr, 23 nL of compounds dissolved in DMSO, positive controls or DMSO only were transferred to the assay plate by a Pintool station (Kalypsys, San Diego, CA). The assay plates were incubated at 37 C and 5% CO2 for 16 hr. One uL of LiveBLAzer B/G FRET substrate (Life Technologies) was added using a Flying Reagent Dispenser (Aurora Discovery, San Diego, CA) and the plates were incubated at room temperature for 2 hr. Fluorescence intensity (405 nm excitation, 460/530 nm emission) was measured using an Envision plate reader (PerkinElmer, Shelton, CT).

| Compound | Potency |
| --- | --- |
| CCC1C(=O)OCC1Cc1cncn1C (stereo not given) | inactive |
| CO[Si](C)(OC)c1ccccc1 | inactive |
| CC(=O)N1C[C@H](O)C[C@H]1C(=O)O | inactive |
| CC(C)[C@H]1CC[C@@H](C)CC1=O | inactive |
| NCCCC[C@H](N[C@@H](CCc1ccccc1)C(=O)O)C(=O)N1CCC[C@H]1C(=O)O | inactive |
| Cc1ccc(C(=O)c2ccc(CC(=O)O)n2C)cc1 | inactive |
| Clc1cc(Cl)c(Cl)nc1Cl | inactive |
| O=C(c1ccccc1O)c1ccccc1O | inactive |
| COc1ccccc1OCC1CNC(=O)O1 (stereo not given) | inactive |
| CC(C)C(=O)OC(=O)C(C)C | inactive |
| O=[N+]([O-])c1cncn1CCN1CCOCC1 | inactive |
| Cc1ccc(C(=O)c2ccccc2)cc1 | inactive |
| CCN1C=CN(C)C1C (stereo not given) | inactive |
| C=CC(=O)OCCCl | inactive |
| COc1c(N2CCNC(C)C2)c(F)cc2c(=O)c(C(=O)O)cn(C3CC3)c12 (stereo not given) | inactive |
| CCOC(=O)COc1cc(-n2ncc(C(F)(F)F)c(C)c2=O)c(F)cc1Cl | inactive |
| CN(C)CCN(C)CCN(C)C | inactive |
| CC(=O)O[C@@]12CO[C@@H]1C[C@H](O)[C@@]1(C)C(=O)[C@H](O)C3=C(C)[C@@H](OC(=O)[C@H](O)[C@@H](NC(=O)OC(C)(C)C)c4ccccc4)C[C@@](O)([C@@H](OC(=O)c4ccccc4)[C@H]21)C3(C)C | inactive |
| N[C@H](C(=O)O)[C@@H](O)c1ccc(O)c(O)c1 | inactive |
| CC(C)(C)c1ccc(-c2ccc(C(C)(C)C)cc2)cc1 | inactive |

| Compound | Potency |
| --- | --- |
| CC/C=C\CCOC(C)OCC (stereo not given) | inactive |
| CNC(=O)Nc1ccc(Cl)c(Cl)c1 | inactive |
| CCCCCCCCCCCCSC | inactive |
| C1CCC2=NCCCN2CC1 | inactive |
| C[C@H]1[C@H](NC(=O)/C(=N/OC(C)(C)C(=O)O)c2csc(N)n2)C(=O)N1S(=O)(=O)O (stereo in doubt) | inactive |
| [Ca+2] | inactive |
| Nc1ccncc1N | inactive |
| Nc1c2c(nc3c1CCC3)CCCC2 | inactive |
| O=[N+]([O-])c1ccc(/C=N\O)o1 | inactive |
| C1CCC2(CCCCO2)OC1 | inactive |
| CC(C)(CCC(=O)O)C(=O)O | inactive |
| CC(C)CCCO | inactive |
| c1ccc2sc(SN3CCOCC3)nc2c1 | inactive |
| Cc1nc(C2CCCCC2)c(-c2ccc(S(N)(=O)=O)c(F)c2)o1 | inactive |
| C[C@@H]1CCC[C@H](C)N1 | inactive |
| Cc1onc(-c2c(Cl)cccc2Cl)c1C(=O)Cl | inactive |
| CC(COc1ccccc1)NN (stereo not given) | inactive |
| C[N+](C)(C)CCCCCCCCCC[N+](C)(C)C | inactive |
| CC1=CC(=O)[C@H]2C[C@@H]1C2(C)C | inactive |
| NC(=O)NC1N=C([O][Al])NC1=O (stereo not given) | inactive |
